Growth data for 15 compounds are collected here from PubChem BioAssay (NCI).

This is part of a sample that, as a whole, favours compounds with a hit. Of some 83,000 tested, about 20% had one in any assay.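 Cells were grown in 96-well plates and exposed to the test compound at a single concentration for 48 hours; results are reported as percent growth, with values below 10 considered active.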 A number with no mark means an inactive call. Active and inactive are the calls of the source.

This test concerns HL-60(TB) leukemia. Put plainly: NCI-60 one-dose screen, 48 h (100 = growth as untreated, 0 = no growth, -100 = all killed). Particulars: 10 µM unless noted.
As for `COc1cc(CNc2oc(-c3ccccc3)c(-c3ccccc3)c2C#N)cc(CN2CCN(C)CC2)c1O`, the growth was 75.7%. The same measure for `N#Cc1c(N2CCOCC2)nc(=S)[nH]c1-c1ccco1`: 70.7%; for `CN(CCCN(C)CCC1CCCCC1)CCC1CCCCC1`: 116%; for `COCC[C@H]1CCC/C=C/[C@@H]2C[C@H](O)C[C@H]2[C@H](O)/C=C/C(=O)O1`: 3.25% (active). On to `COc1cc(/C=C/C(=O)c2c(C)nc3ccccc3c2C)ccc1OCCCOc1cc2c(cc1OC)C(=O)N1CCC[C@H]1C=N2`, for which the growth was -33% (active). Under `CCCCCCCCCCCCNC(=O)[C@H]1CSC(c2cc3ccccc3s2)N1` (stereo not given in full) stands -33.3% (active); under `C=CCn1c(SCC(=O)Nc2ccc(C(=O)/C=C/c3ccc(Cl)cc3)cc2)nnc1-c1ccc(Cl)c(Cl)c1`, 56.8%. The same measure for `CN(C)c1ccc2cc(-c3cc4c(oc3=O)-c3ccccc3OC4O)c(=O)oc2c1` (stereo not given): -66.5% (active); for `COc1cc(OC)cc(-c2ccc(-c3ccc(C(=N)N)cn3)s2)c1`: -25.4% (active); for `CC(=O)c1c(OCC#N)ccc2c(C)cc(=O)oc12`: 81.6%. The same measure for `O=[N+]([O-])c1cc(NS(=O)(=O)c2ccccc2)ccc1NS(=O)(=O)c1ccccc1`: 113%; for `Cn1cc(-c2csc(-c3c[nH]c4ncccc34)n2)c2cc(Br)cnc21`: 87.6%; for `COc1ccc(C(=O)C(C)C)c2ccccc12`: 78.9%. `C[n+]1c2ccccc2nc2c(N)cc(N)cc21`: the growth is 74.7%. The same measure for `CCCCCCCCCCCCCCCC[n+]1cccc(C#N)c1`: 30.4%.
